Screening results (PubChem BioAssay)
The list is not random: actives were taken first. Their share in the collection is about 1.6%.
GFP derepression: qHTS Assay for Epigenetic Modulators; mouse C127i GFP locus derepression, cytometry, 30 h; Potency, µM (doses to about 46.1 µM), for the others: at the top dose GFP derepression (activation); actives 0.09% (n = 68,000); further: % of control where 0% means no effect
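Derepression screen: silenced CMV-GFP reporter in murine C127i cells, 30 h compound incubation at 37 C, washed cells imaged by laser-scanning cytometer to enumerate GFP-expressing objects of 20 to 120 um.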
p53ts 32C tox: qHTS Screen for Compounds that Selectively Target Cancer Cells with p53 Mutations: Cytotoxicity of p53ts Cells at the Permissive Temperature | H1299-p53A138V at 32C, ATP luminescence viability, 24 h | Potency, µM (highest dose often 46.1 µM), without a hit: at the top dose activity change, negative = cytotoxicity, most hits filed as cytotoxic | actives 0.93% (n = 130,000);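 further: potency means the concentration at half of the fitted maximal effect; 0% = DMSO and -100% = full killing by reference compound; nearly all actives have a fitted effect of over 55% in size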
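ATP-content luminescence (ATPlite) read-out after 24 h compound exposure at 32C in H1299-p53A138V cells (600/well). Tested up to 46 uM. Normalized to DMSO (0%) and 100 uM tamoxifen (100% killing); Hill-fit AC50.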
Ub-GFP proteasome: Ubiquitin-GFP Assay. 67,000 tested, under 10 active. AID 526, 2006. Potency, µM (top dose mostly 45.9 µM), for inactives: at the top dose activation (GFP accumulation), actives largely listed as activators. Ubiquitin-GFP reporter cells, proteasome inhibition, GFP fluorescence; response scale: untreated = 0%, 10 µM MG-132 = 100%; active means well fitted activation curve with a large enough effect, not every such curve was filed as active; inconclusive means small, poorly fitted or top-dose-only effect, or another doubt; inactive means no such curve, though single readings can be large or run the other way; further: potency means the concentration at half of the fitted maximal effect
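U2OS cells stably expressing ubiquitin(G76V)-GFP, seeded overnight in 0.5% FBS medium, were exposed to compounds (qHTS, 46 uM to 2.9 nM) for 4 hr at 37 °C. GFP-positive cells were counted by laser cytometry (488 ex/515 em), normalized between basal and 10 uM MG-132.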
HBB splicing: qHTS Assay for Modulators of Hemoglobin Beta Chain Splicing. HBB splicing reporter cell assay, activation; EGFP reporter with mutant IVS2-654 intron; response scale: normalised to 500 nM splice-correcting PNA. Potency, µM (highest dose often 46.1 µM), for the others: at the highest dose activation, most hits filed as activators. actives 0.06% (n = 65,000); further: potency means the concentration at half of the fitted maximal effect; 0% is about no effect
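HeLa cells stably expressing EGFP interrupted by mutant beta-globin intron 2 (IVS2-654), 500/well in 2% FCS. Treated with compound for 2 days at 37C. Splicing correction scored as total well GFP intensity (488 nm excitation, 500-520 nm emission); 500 nM antisense PNA served as control.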
Peg3 imprint: qHTS Assay for Compounds that Induce Erasure of Genomic Imprints. Potency, µM (series often up to 60.7 µM), for the others: top-dose activity change, positive = activation, most hits filed as activators. actives 0.02% (n = 110,000). mouse ES Peg3-LacZ reporter, beta-gal luminescence, 40 h; further: potency means the concentration at half of the fitted maximal effect
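Imprint erasure is scored as LacZ activity from the silenced maternal Peg3 allele in feeder-free female ES cells cultured 40 h with LIF. Luminescence is normalized to in-plate negative controls and fitted to the Hill equation.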
p53ts 39C tox: qHTS Screen for Compounds that Selectively Target Cancer Cells with p53 Mutations: Cytotoxicity of p53ts Cells at the Nonpermissive Temperature; H1299-p53A138V viability at 39C, ATP luminescence, 24 h; Potency, µM (titrated, usually from 46.1 µM), for the others: at the top dose activity change, negative = cell killing, hits mostly cytotoxic; actives 1.5% (n = 130,000); AID 902, 2007; further: potency means the concentration at half of the fitted maximal effect; on the % scale 0 is the no-effect control and ±100 the full control effect; nearly all actives have a fitted effect of over 55% in size
An asterisk follows results filed as active; [ ] = dose if it differs, or a comment. Unless noted, the call rests on the fitted dose curve; in most records, active means well fitted curve in the direction sought with a large enough effect; inconclusive means small, poorly fitted or top-dose-only effect, or another doubt; inactive means no such curve, though single readings can be large; an effect the other way counts as inactive or inconclusive.

What do the screens show for `CCOC(=O)Nc1nnc(-c2ccccc2OC)s1`?
GFP derepression: 0%; p53ts 32C tox: -11%; Ub-GFP proteasome: 10%; HBB splicing: 5%[0.369 µM]; Peg3 imprint: 0%; p53ts 39C tox: -8%

Results for COc1cc(Cl)c(C)cc1NC(=O)c1ccc2c(Cl)c3c(nc2c1)CCC3 ?
p53ts 32C tox: -10%; Peg3 imprint: inconclusive; p53ts 39C tox: -11%

How did Cn1c(C(=O)Nc2ccc3c(c2)OCO3)cc2sccc21 do in these assays?
GFP derepression: -3%; p53ts 32C tox: inconclusive; Ub-GFP proteasome: 1%; HBB splicing: 0%; Peg3 imprint: -52%; p53ts 39C tox: 16µM*

Results for COc1ccc(-c2cn3ccc4ccccc4c3n2)cc1 ?
p53ts 32C tox: inconclusive; p53ts 39C tox: 11µM*

What do the screens show for `O=c1/c(=C\c2ccc3c(c2)OCO3)sc2n1CCCN=2`?
GFP derepression: 0%; p53ts 32C tox: 13µM*; Ub-GFP proteasome: -5%; Peg3 imprint: -81%; p53ts 39C tox: 13µM*

How did CCCCNc1ncnc2c1cnn2-c1ccccc1 do in these assays?
GFP derepression: 13%; p53ts 32C tox: inconclusive; Ub-GFP proteasome: -5%; HBB splicing: -2%; Peg3 imprint: -16%; p53ts 39C tox: inconclusive

What do the screens show for `CCOC(=O)c1cc(-c2ccccc2)n(CC(=O)Nc2cc(Cl)c(OC)cc2OC)c1C`?
p53ts 32C tox: 0%; Peg3 imprint: -10%[10.9 µM]; p53ts 39C tox: 20µM*

How did Cc1ccc(C)c(NC(=O)Cn2nnc(C(=O)NCc3ccccc3Cl)c2N)c1 do in these assays?
p53ts 32C tox: 4%; Peg3 imprint: 12%[10.9 µM]; p53ts 39C tox: 12%

What do the screens show for `Cc1cccc(-n2ncc3c(N4CCN(c5ccccc5)CC4)ncnc32)c1`?
p53ts 32C tox: 4%; Peg3 imprint: -13%[10.9 µM]; p53ts 39C tox: -6%

What do the screens show for `CC(=O)c1ccc(NC(=O)c2noc3c2CCCCC3)cc1`?
GFP derepression: -4%; p53ts 32C tox: -17%; Ub-GFP proteasome: -7%; HBB splicing: 2%; Peg3 imprint: -16%; p53ts 39C tox: -10%

What do the screens show for `COc1cc(NC(=O)CCS(=O)(=O)c2nc(-c3cccs3)cc(C(F)(F)F)n2)cc(OC)c1OC`?
p53ts 32C tox: -19%; Peg3 imprint: -8%[10.9 µM]; p53ts 39C tox: 13µM*

How did O=C(NC1CC1)c1ccc(-c2nc3ccccc3s2)s1 do in these assays?
GFP derepression: 0%; p53ts 32C tox: 0.5µM*; Ub-GFP proteasome: 4%; HBB splicing: 2%[57.5 µM]; Peg3 imprint: -83%; p53ts 39C tox: 0.4µM*

What do the screens show for `COc1cc(C(=O)Nc2cc(-c3nc4cc(C)ccc4o3)ccc2C)cc(OC)c1OC`?
GFP derepression: 11%; p53ts 32C tox: 13µM*; Ub-GFP proteasome: -22%; HBB splicing: 1%; Peg3 imprint: -15%; p53ts 39C tox: inconclusive

How did CCOC(=O)c1cc(-c2ccc(OC)cc2)n(CCC(=O)NCCc2ccccc2)c1C do in these assays?
p53ts 32C tox: 41%; Peg3 imprint: -16%[10.9 µM]; p53ts 39C tox: 1%

What do the screens show for `CCCc1nnc(NC(=O)c2nc(S(=O)(=O)Cc3ccc(C)cc3)ncc2Cl)s1`?
p53ts 32C tox: inconclusive; Peg3 imprint: -13%[10.9 µM]; p53ts 39C tox: inconclusive

Results for Cc1cccc(C(c2sc3nc(-c4ccco4)nn3c2O)N2CCN(c3ccccc3F)CC2)c1 (stereo unspecified) ?
p53ts 32C tox: 5%; Peg3 imprint: -5%[10.9 µM]; p53ts 39C tox: -1%

What do the screens show for `CCN1CCN(c2cc(C)c3cc(NC(=O)/C=C/c4ccc(OCCC(C)C)cc4)ccc3n2)CC1`?
p53ts 32C tox: 12%; Peg3 imprint: -32%[10.9 µM]; p53ts 39C tox: 6.3µM*

How did Cn1nnc(NC(=O)c2ccc(C(C)(C)C)cc2)n1 do in these assays?
GFP derepression: -2%; p53ts 32C tox: 10µM*; Ub-GFP proteasome: -2%; Peg3 imprint: -38%; p53ts 39C tox: 7.9µM*

How did COc1ccc(C2C(=O)c3ccccc3C2=O)c(OC)c1 do in these assays?
GFP derepression: -3%; p53ts 32C tox: 7%; Ub-GFP proteasome: 3%; HBB splicing: -1%; Peg3 imprint: 4%; p53ts 39C tox: -11%

How did CN(C)c1ccc(-c2nc(NCc3cccnc3)c3ccccc3n2)cc1 do in these assays?
GFP derepression: 6%[9.22 µM]; p53ts 32C tox: 5µM*; Ub-GFP proteasome: -3%; HBB splicing: -1%; Peg3 imprint: -47%; p53ts 39C tox: 4µM*

Results for Cc1cccn2cc(-c3ccccc3)nc12 ?
GFP derepression: -5%; p53ts 32C tox: 13µM*; Ub-GFP proteasome: 11%; HBB splicing: -1%; Peg3 imprint: -82%; p53ts 39C tox: inconclusive

What do the screens show for `Clc1ccccc1-c1nc(-n2ccnc2)c2ccccc2n1`?
GFP derepression: 5%[9.22 µM]; p53ts 32C tox: 14%; Ub-GFP proteasome: -12%; HBB splicing: 1%; Peg3 imprint: -20%; p53ts 39C tox: 74%

How did CC(C)CC(=O)Nc1ccc(-c2cn3ccsc3n2)cc1 do in these assays?
GFP derepression: -3%; p53ts 32C tox: 1µM*; Ub-GFP proteasome: 4%; HBB splicing: -1%; Peg3 imprint: -45%; p53ts 39C tox: 1µM*

What do the screens show for `Cc1nc(-c2ccc(Cl)cc2)sc1CCNC(=O)C(=O)Nc1ccc(F)cc1F`?
p53ts 32C tox: 11%; Peg3 imprint: -16%[10.9 µM]; p53ts 39C tox: -4%

How did CCOC(=O)Cc1c(C)nc2c(-c3cccc(Br)c3)c[nH]n2c1=O do in these assays?
GFP derepression: 2%; p53ts 32C tox: inconclusive; Ub-GFP proteasome: -13%; HBB splicing: -2%; Peg3 imprint: -30%; p53ts 39C tox: 13µM*

Results for COc1ccc(OC)c(NC(=O)CCc2c(C)nn(-c3ccc(N4CCCC4)nn3)c2C)c1 ?
p53ts 32C tox: -13%; Peg3 imprint: -4%[10.9 µM]; p53ts 39C tox: -12%

What do the screens show for `O=C(Nc1ccc2c(c1)OCO2)c1ccc(CN2CCOCC2)cc1`?
GFP derepression: -2%; p53ts 32C tox: 13µM*; Ub-GFP proteasome: 10%; HBB splicing: -1%; Peg3 imprint: -21%; p53ts 39C tox: inconclusive

Results for COc1ccc(-c2cc(C(F)(F)F)nc(S(C)(=O)=O)n2)cc1 ?
p53ts 32C tox: inconclusive; Peg3 imprint: -12%[10.9 µM]; p53ts 39C tox: 20µM*

Results for CC(C)COc1ccc(C(=O)Nc2nnc(S(=O)(=O)N(C)Cc3ccco3)s2)cc1 ?
p53ts 32C tox: inconclusive; Peg3 imprint: -74%[10.9 µM]; p53ts 39C tox: 10µM*
